Laboratory results from PubChem BioAssay (NCI).
The panel holds about 83,000 compounds, 20% with a hit somewhere; the sample as a whole holds those more often.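 Percent growth is the endpoint: 0 to 100 indicates growth inhibition (40 means 60% inhibition), 0 means no net growth, and negative values indicate cell death.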 Activity calls are given as the source filed them. Rule for the calls: active = growth percent below 10; inactive = the rest.

test system: HL-60(TB) leukemia; assay: NCI-60 one-dose screen, 48 h (100 = growth as untreated, 0 = no growth, -100 = all killed); conditions: 10 µM unless noted

SMILES	growth
CCN(CC)CC(O)CNc1ccc(NCC2CO2)c2c1C(=O)c1ccccc1C2=O (stereo not given)	-25.2% (active)
N#Cc1cnc2cc(OC[C@@H](O)CO)c(NC(=O)CC3CSSC3)cc2c1Nc1ccc(OCc2cccc(F)c2)c(Cl)c1	-56.4% (active)
Cc1c(-c2ccc(-c3ccccc3F)cc2)nc2ccc(F)cc2c1C(=O)O	5.22% (active)
COc1ccc(O)c(N=Nc2nccs2)c1	-22.5% (active)
COc1cc(-c2nc3sccn3c2-c2ccnc(NCCNS(=O)(=O)c3ccccc3)n2)ccc1F	60.2% (inactive)
COC(=O)/C=C1/SC(=Nc2ccc([N+](=O)[O-])cc2)N(CCc2c[nH]c3ccccc23)C1=O	69.8% (inactive)
COC1CCC(N2C(=O)CNc3ncc(-c4ccc(C(C)(C)O)nc4)nc32)CC1 (stereo not given)	11.2% (inactive)
COc1ccc(-c2nn(-c3ccc(NC(=O)Nc4ccc(Cl)c(C(F)(F)F)c4)cc3)cc2-c2ccncc2)cc1Cl	-11.9% (active)
CC1CCCN(CCCCCOc2ccc3oc4ccccc4c(=O)c3c2)C1 (stereo not given)	45.5% (inactive)
Nc1cc(N)c2nc(-c3ccccc3)c(NCCc3ccc(Cl)c(Cl)c3)nc2c1	-10.5% (active)
C=CCn1c(C)nc2ccc(Nc3nc(Nc4ccc5nc(C)n(CC=C)c5c4)c4ccccc4n3)cc21	-63.2% (active)
COc1ccc2c(c1)C(Br)=C(CCO)C2c1ccccc1 (stereo not given)	1.04% (active)
Cn1ccnc1C(=O)/C=C/c1ccc(C(=O)Nc2ccc(S(F)(F)(F)(F)F)cc2)cc1	-30.1% (active)
N/C(=N\C(N)=N\c1nc2ccccc2s1)c1cccc(Cl)c1	19.7% (inactive)
COC(=O)[C@@H](NC(=O)NC(=O)NC(=O)CI)C(C)C	77.9% (inactive)
COc1ccc2cc1Oc1ccc(cc1)C[C@H]1c3c(cc4c(c3Oc3cc5c(cc3OC)CCN(C)[C@@H]5C2)OCO4)CCN1C	36.3% (inactive)
COc1cc(/C=C/C(=O)Nc2cccnc2Nc2ccc(F)cc2)cc(OC)c1OC	107% (inactive)
CC(=O)C1=C(C)NC(SCc2nnc(-c3ccc(C)cc3)o2)=NC1c1ccc(F)cc1 (stereo not given)	80.8% (inactive)
Cn1cc(-c2cnn3c(N)c(Br)c([C@@H]4CCCNC4)nc23)cn1	21.2% (inactive)
COc1ccc2nc(Cl)c(/C=C3\CC(c4ccccc4)=NN(c4ccccc4)C3=O)cc2c1	99% (inactive)

SMILES	growth
COc1ccc(C(=O)c2cc3c(N)c(C(=O)Nc4cccc(OC)c4)sc3nc2C)cc1	-44.5% (active)
Cc1ccccc1NC(=O)N/C(N)=N/c1nc(-c2cccc([N+](=O)[O-])c2)cs1	6.06% (active)
O=Cc1ccc(O)c2ncccc12	-69.3% (active)
O=C1NCC(c2cc3ccccc3[nH]c2=O)Nc2ccccc21 (stereo not given)	95.7% (inactive)
O=C1C(Cl)=C(NCCCCCCNC2=C(Cl)C(=O)c3ccccc3C2=O)C(=O)c2ccccc21	55.7% (inactive)
O=C(C(=O)N1CCOCC1)c1ccc(OC2OC(CO)C(O)C(O)C2O)cc1 (stereo not given)	82.7% (inactive)
C/C(=N\NC(=O)C(C)SC(C)C(=O)N/N=C(\C)c1cccnc1)c1cccnc1 (stereo not given)	77.1% (inactive)
Cc1ncc(C(=O)Nc2ccc(CN3CCN(C)CC3)c(C(F)(F)F)c2)cc1C#Cc1cnc(N)c2cnccc12	16.1% (inactive)
Cc1nc(Nc2ccc(NC(=S)Nc3ccccc3)cc2)c2ccccc2n1	86.4% (inactive)
CCCCC[C@H]1CC=C2C(=O)C(Cl)=C[C@@H]2CC=CCCCC(=O)O[C@@H](CCCCC)CC=C2C(=O)C(Cl)=C[C@@H]2CC=CCCCC(=O)O[C@@H](CCCCC)CC=C2C(=O)C(Cl)=C[C@@H]2CC=CCCCC(=O)O1	8.31% [8 µM] (active)
Cc1nn(-c2ccccc2)c(-n2ccnc2)c1/C=N/Nc1nc(-c2ccc(Cl)c(Cl)c2)cs1	76.6% (inactive)
O=c1c2cccc3c(Nc4c(F)cccc4F)ccc(c32)c2nc3ccccc3n12	85.9% (inactive)
NC(=O)NS(=O)(=O)c1ccc(N2N=C(C(F)(F)F)CC2c2cc(C(F)(F)F)cc(C(F)(F)F)c2)cc1 (stereo not given)	38.7% (inactive)
Cc1ncc(C(=O)Nc2ccc(CN3CCN(C)CC3)c(C(F)(F)F)c2)cc1C#Cc1c(N)ncc2ccc(F)cc12	9.43% (active)
O=C(c1nnc(Nc2ccccc2Br)o1)c1c[nH]c2ccccc12	103% (inactive)
CSc1nc(=O)n(Cc2ccc(F)cc2)c(=O)n1Cc1ccc(C)cc1	90% (inactive)
COc1cc(Cl)cc(-c2nn(C(=O)NS(=O)(=O)c3ccc(Cl)cc3)cc2-c2ccncc2)c1	94.8% (inactive)
CCNCCNc1cc(-c2ccc(F)cc2)c(C#N)c2nc3ccccc3n12	-48.8% (active)
CCCC(CCC)(C(N)=O)C(=O)O	104% (inactive)
CCCCC1COc2cccc3c2N1C=C/C3=C\C(=O)N(C)c1ccccc1 (stereo not given)	9.39% (active)
